Screening data as filed in PubChem.
LDHA block = LDHA (human) enzyme inhibition; P00338; purified LDHA, NADH/diaphorase-resazurin fluorescence; stronger effect = lower value; activity change, % (values are at about 110 or 230 µM); 480,000 tested, 0.15% active; AID 1347041; in the data active = activity change below about -30%; inconclusive = mostly about -25% to -30%;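 note: plate controls were DMSO wells for no effect and wells without enzyme for full effect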
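Human LDH5 (2 nM) was incubated with 0.06 mM NADH and 0.2 mM pyruvate for 5 min at room temperature in Tris pH 7.4. Remaining NADH was coupled through diaphorase/resazurin, and resorufin fluorescence was read at 0 and 20 min.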
RORg inh = inhibitors of mouse ROR gamma transcriptional activity; P51450; Drosophila S2 Gal4-RORgamma UAS-luciferase reporter, 20 h; Potency, µM (series often up to 53.6 µM), for inactives: top-dose activity change, negative = inhibition, actives largely listed as inhibitors; 310,000 tested, 5.4% active; note: potency is the fitted concentration of half-maximal effect; nearly all actives have a fitted effect of over 60% in size
Target sequence (P51450 whole entry, looked up, the tested form may be a part): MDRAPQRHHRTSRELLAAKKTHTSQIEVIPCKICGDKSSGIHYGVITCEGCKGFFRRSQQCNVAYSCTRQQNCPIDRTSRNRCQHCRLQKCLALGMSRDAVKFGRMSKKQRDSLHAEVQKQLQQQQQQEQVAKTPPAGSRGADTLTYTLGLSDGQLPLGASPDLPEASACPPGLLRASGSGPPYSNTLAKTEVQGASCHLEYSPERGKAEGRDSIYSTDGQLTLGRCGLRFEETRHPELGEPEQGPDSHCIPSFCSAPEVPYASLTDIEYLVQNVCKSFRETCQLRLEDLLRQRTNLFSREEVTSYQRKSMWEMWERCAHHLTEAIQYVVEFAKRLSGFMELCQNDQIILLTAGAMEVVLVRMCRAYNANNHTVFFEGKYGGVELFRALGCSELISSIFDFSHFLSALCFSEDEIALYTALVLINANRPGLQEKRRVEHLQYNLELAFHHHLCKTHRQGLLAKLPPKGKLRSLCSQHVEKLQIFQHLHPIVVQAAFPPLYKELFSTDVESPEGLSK
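Drosophila S2 cells stably expressing Gal4-DBD/mouse RORγ fusion under metallothionein promoter plus UAS-luciferase; compound 1 h, then 700 uM CuSO4 induction for 20 h at ambient temperature; inhibition read as reduced luminescence.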
DT40 TDP1 no CPT = qHTS for Inhibitors of human tyrosyl-DNA phosphodiesterase 1 (TDP1): qHTS in cells in absence of CPT. AID 686978, 2013. 420,000 tested, 15% active. DT40 Tdp1-/- hTDP1 cells, no CPT, ATP luminescence, 48 h. Potency, µM (titrated, usually from 46.2 µM), for inactives: at the highest dose activity change, negative = growth inhibition, most hits filed as inhibitors; note: potency is the fitted concentration of half-maximal effect; nearly all actives have a fitted effect of over 55% in size
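Growth kinetics read by CellTiter-Glo luminescence after ≥48 hr at 37 °C. Cells: DT40 Tdp1-/- stably carrying human TDP1, 400 per well, compound exposure in the absence of CPT (DMSO vehicle).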
IL1B secr inh = inhibitors of inflammasome signaling (IL-1 beta secretion); 360,000 tested, 4.7% active; activity change, % at 57.5 µM; THP-1 LPS/ATP IL-1B secretion, AlphaLISA, 16 h; stronger effect = lower value; AID 743279; in the data active = activity change below about -50%; inconclusive = mostly about -30% to -49%
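THP-1 cells pretreated 1 hr with compounds (up to 57.5 uM final), then stimulated with LPS (250 ng/mL final) plus ATP (1.25 mM final); secreted IL-1B measured by AlphaLISA after 16 hr, decreased signal indicating inhibition.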
Gal4-VP16 FLuc = Gal4-VP16 reporter inhibition counter-screen; Drosophila S2 Gal4-VP16 UAS-luciferase, luminescence, 20 h; Potency, µM (series often up to 53.6 µM), without a hit: at the highest dose activity, negative = inhibition, most hits filed as inhibitors; 310,000 tested, 3.5% active; AID 2546;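 note: Gal4-VP16 expression switched on by copper sulfate through the metallothionein promoter; potency is the fitted concentration of half-maximal effect; nearly all actives have a fitted effect of over 50% in size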
DT40 TDP1 CPT = growth inhibition of DT40 Tdp1-/-;hTDP1 cells with camptothecin (screen for TDP1 inhibitors); chicken DT40 Tdp1-/-;hTDP1 cells + 20 nM CPT, ATP luminescence, 48 h; 420,000 tested, 12% active; Potency, µM (titrated, usually from 46.2 µM), for inactives: top-dose activity change, negative = growth inhibition, actives largely listed as inhibitors; AID 686979; note: potency is the fitted concentration of half-maximal effect; nearly all actives have a fitted effect of over 55% in size
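Chicken DT40 Tdp1-/- cells stably complemented with human TDP1 were seeded at 400 cells/well in medium containing 20 nM camptothecin, exposed to pin-transferred compounds, and grown at 37 °C for at least 48 hr. Viability was read as ATP luminescence.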
* marks the source's active call; other numbers are inactive results; u = inconclusive; x = no result shown; [ ] = dose if it differs, or a comment. This is a sample that favours compounds with a hit; in the whole collection about 18% have one here. Unless noted, calls come from the whole dose curve; as a rule, active = well fitted curve in the direction sought with a large enough effect; inconclusive = small, poorly fitted or top-dose-only effect, or another doubt; inactive = no such curve, though single readings can be large; an effect the other way counts as inactive or inconclusive. Unless noted, % is set by controls: 0 for no effect and ±100 for the full control effect.

SMILES	LDHA block	RORg inh	DT40 TDP1 no CPT	IL1B secr inh	Gal4-VP16 FLuc	DT40 TDP1 CPT
Cc1nc2c(-c3ccc(F)cc3)c(C)nn2c(C)c1CCC(=O)Nc1ccc(F)cc1F	-11.1	-35.8%	-20.7%	-16.6	-4.7%	-19.2%
Cc1ccc(-c2c[n+]3c(n2-c2ccccc2)SCC3)cc1	-12.7	32.6%	2.31µM*	-1.6	-10.2%	3.26µM*
ClCc1nc2ccccc2c2ccccc12	-7.2	-59.9%	2.59µM*	-7.9	u	4.11µM*
Fc1ccc(-c2nnc(SCc3ncc(-c4ccccc4)o3)o2)cc1	-1.9	x	x	x	x	x
Cc1cc(N)n2nc(-c3ccccc3)c(-c3ccccc3)c2n1	-1.8	8.2%	1.64µM*	12.4	-4.5%	1.46µM*
Cc1ccc(C(=O)C2=C(O)C(=O)N(CC3CCCO3)C2c2ccccc2F)o1 (configuration not stated)	-4.8	-12.9%	u	9.2	-0.1%	0.3%
O=[N+]([O-])c1cccc(/C=N/OCc2ccccc2Cl)c1	5.1	x	x	x	x	x
CCC(C)Cc1c(C)sc2nc(CNc3ccc(NC(C)=O)c(Cl)c3)[nH]c(=O)c12 (configuration not stated)	1.6	x	x	x	x	x
Cc1cccc(OCCCSc2nc(-c3ccc(C(C)(C)C)cc3)nc3cc(=O)[nH]n23)c1C	5.1	x	u	x	x	u
N#C/C(=C/c1ccc(OC(F)F)cc1)C(=O)Nc1cccc(C(F)(F)F)c1	-23.3	x	x	x	x	x
CCCN1C2CCCC1CC(NC(=O)C1CCCCC1)C2 (configuration not stated)	-3.1	-28.8%	-0.2%	20.5	-2.2%	0.0%
COc1ccc(NC(=O)CCc2c(C)nc3c(-c4ccc(F)cc4)c(C)nn3c2C)c(OC)c1	1.4	x	20.6µM*	x	x	23.1µM*
COc1ccc(CNC(=O)c2cc3sccc3n2C)cc1	5.0	x	-29.9%	x	x	2.1%
O=C(O)c1nc2nc(Cl)c(Cl)nc2[nH]1	-5.4	-1.3%	-12.2%	51.8	4.8%	-5.1%
COc1ccccc1C(=O)Nc1c(NC2CCCCC2)c2ccccc2oc1=O	14.3	x	x	x	x	x
COc1ccccc1NC(=O)N1CCN(c2ccc3nncn3n2)CC1	-2.7	2.5%	-4.2%	8.7	16.1%	-4.4%
CCn1c(=O)n(CC)c2cc(N3CCCC3)c(NC(=O)c3c(F)cccc3F)cc21	14.1	4.1%	11.6µM*	20.1	-2.5%	u
COc1ccc(OC)c(/C=N/NC(=O)c2ccc3nc[nH]c3c2)c1	-7.2	13.1%	-13.7%	28.1	-15.8%	18.0%
CC1=NN(C(N)=S)C(=O)C1N=Nc1ccccc1O (configuration not stated)	1.0	-40.1%	-2.2%	25.2	-28.3%	17.0%
COc1ccc(S[C@@H](CCN2CC[C@H](NC(=O)OCc3ccccc3)CCC2=O)c2ccccc2)cc1	7.0	x	23.1µM*	-52.8*	x	18.4µM*
CCOC(=O)c1sc2ncnc(N3CCN(CC)CC3)c2c1C	-4.5	-26.2%	u	2.4	7.2%	15.3%
COc1ccccc1N1CCN(C(=O)CSc2n[nH]c(-c3ccccc3)n2)CC1	-0.1	x	u	x	x	u
Cc1ccc(NC(=O)CSc2nc(=O)n(CCCN3CCOCC3)c3c2CCCC3)cc1F	-1.4	x	-17.6%	-85.2*	x	1.3%
Cc1cc(NC(=O)COC(=O)C2(c3ccccc3F)CCCC2)no1	-0.1	x	x	x	x	x
COc1ccc(S(=O)(=O)N2CCOCC2)cc1NC(=O)CN(C)Cc1c(F)cccc1Cl	1.7	29.9%	20.6µM*	-65.7*	2.5%	u
SMILES	LDHA block	RORg inh	DT40 TDP1 no CPT	IL1B secr inh	Gal4-VP16 FLuc	DT40 TDP1 CPT
CCc1cccc(C)c1NC(=O)c1cc(S(=O)(=O)N(C)Cc2ccccc2)ccc1F	-4.3	x	8.2µM*	x	x	29.1µM*
Cc1cccc(C(=O)N2CCC(=O)N(C(COCc3cccc(Cl)c3)Cc3ccccc3)CC2)c1 (configuration not stated)	0.6	43.8%	16.4µM*	-28.9	-11.3%	u
CCOc1cc(-c2nn3c(-c4ccccc4C)nnc3s2)cc(OCC)c1OCC	0.8	x	x	x	x	x
COc1ccc(/C=N/Nc2nc(N3CCCC3)nc(N3CCCC3)n2)c(OC)c1OC	-4.4	7.94µM*	-8.2%	21.2	-15.6%	-3.1%
COCCN(Cc1cc2cc(C)ccc2n2nnnc12)C(=S)Nc1ccc(C)cc1	-7.7	-18.7%	23.1µM*	-7.5	-2.6%[10 µM]	18.4µM*
CCN(CC(=O)Nc1cccc(S(=O)(=O)N(C)c2ccccc2)c1)Cc1ccccc1	-5.8	x	u	4.7	x	18.4µM*
CCc1nn(CC(=O)N2CCN(c3cccc(C)c3)C(C)C2)c(=O)c2cc3sccc3n12 (configuration not stated)	-2.0	x	23.1µM*	x	x	20.6µM*
CCOc1ccc(-c2nc(N)ncc2Oc2cccc(OC)c2)c(O)c1	12.7	38.4%	18.4µM*	u	-5.2%	u
COc1ccc(/C=C2\COc3ccccc3C2=O)cc1OC	-2.2	u	20.6µM*	-98.5*	u	14.6µM*
CC(=O)Oc1ccc(/C=c2\sc3ncnn3c2=O)cc1	-0.8	-29.8%	u	0.0	-1.8%	20.6µM*
Cc1ccccc1Nc1nc(CSc2nnc3n2CCCCC3)cs1	-10.3	x	x	x	x	x
Cc1[nH]c2ccccc2c1C(C[N+](=O)[O-])c1ccco1 (configuration not stated)	0.0	-0.8%	u	4.3	-7.8%	u
CCc1nnc(NC(=O)c2cccc(C(=O)Nc3nnc(CC)s3)n2)s1	1.9	0.0178µM*	0.0206µM*	75.6	0.178µM*	0.146µM*
O=c1c2oc3ccccc3c2[nH]c(=S)n1-c1ccccc1	-1.5	u	-2.5%	26.7	5.01µM*	8.5%
COc1cccc(NC(=O)c2ccc(NCCCN3CC(C)CC(C)C3)c([N+](=O)[O-])c2)c1 (configuration not stated)	-12.3	-6.0%	u	-6.8	-14.0%	0.2%
Cc1cc(C)cc(NC(=O)CSc2c(C(C)C)cnc3c2c(=O)n(C)c(=O)n3C)c1	-9.4	x	u	x	x	u
COc1ccc(N(C)C(=O)c2cc(C)nc3ccccc23)cc1OC	-21.8	x	x	x	x	x
O=S(=O)(NCC1CCCN(Cc2ccccc2)C1)c1cccc2cccnc12 (configuration not stated)	-3.1	-30.1%	-4.3%	u	1.3%	-2.0%
COc1cccc(NC(=O)C(Sc2nnc(Nc3ccccc3C)s2)c2ccccc2)c1 (configuration not stated)	1.7	19.4%	20.6µM*	-50.6*	-4.7%	16.4µM*
CCOCCCn1c(C)nc2c[n+](CC(=O)c3ccc4ccccc4c3)cc(Br)c21	-5.6	2.8%	2.59µM*	-58.4*	-5.7%	2.31µM*
CC(C)c1cnc2c(c1SCC(=O)Nc1cccc(F)c1)c(=O)n(C)c(=O)n2C	-10.3	x	14.6µM*	x	x	u
CCCN(CCC)CCCNc1ccc(C(=O)Nc2cccc(OC)c2)cc1[N+](=O)[O-]	-6.3	-8.6%	u	-81.4*	-13.9%	u
CC1=C(c2ccc(Cl)cc2)S(=O)(=O)N=C1N1CCC(C(=O)NCCc2ccco2)CC1	-8.3	x	u	x	x	0.1%
